# Data reported in PubChem BioAssay (Tox21).
# Inconclusive results are not listed. Values without a mark were called inactive. The source made the active and inactive calls. Calls come from the whole dose curve.
# Experiment: qHTS assay for small molecules that induce genotoxicity in human embryonic kidney cells expressing luciferase-tagged ATAD5 - cell viability (AID 651634); note: nearly all actives have a fitted effect of over 25% in size
# Details: HEK293T ATAD5-luc cells viability, CellTiter-Fluor, 15.5 h; series mostly up to 83.3 µM; activity, negative = cytotoxicity: at the top concentration
# From the text: National Center for Advancing Translational Sciences [NCATS]
# NIH Chemical Genomics Center [NCGC]
# U.S. Environmental Protection Agency [EPA]
# National Institutes of Environmental Health Sciences [NIEHS]
# National Toxicology Program [NTP]
# U.S. Food and Drug Administration [FDA]
# Enhanced Level of Genome Instability Gene 1 (ELG1; human ATAD5) protein levels increase in response to various types of DNA damage. Using a luciferase reporter-gene tagged with ElG1, a cell-based assay [developed by Kyungjae Myung, NHGRI, NIH] was used to measure the induction of ATAD5 in human embryonic kidney cells (HEK293T). So, increase in luciferase activity can be used to identify the compounds that cause genetic stress. In addition to genotoxicity, these cells were also used to test for cytotoxicity by measuring the protease activity within live cells.
# Tox21 Assay Protocol Summary:
# For cytotoxicity screening, 2,000 cells in 5 uL/well were dispensed into white, solid-bottom 1536-well plates using a Multidrop Combi (Thermo Scientific) dispenser. Following transfer of 23 nL compound or DMSO vehicle by a pin tool, the plates were incubated 15.5 hr at 37C and 5% CO2. 1 ul CellTiter-Fluor reagent (Promega, Madison, WI) was then added to each plate and following 30 min incubation at 37C, fluorescence intensity was quantified on a ViewLux CCD-based plate reader.
# % is set by controls: 0 for no effect and ±100 for the full control effect.
Structure (SMILES),"activity, negative = cytotoxicity",Potency
CCCOC(C)=O,12.1%,
Nc1ccc(F)cc1F,13.5% [at 95.3 µM],
CC(=O)Oc1cccc2c1C(=O)c1c(OC(C)=O)cc(C(=O)O)cc1C2=O,-11.6%,
O=[N+]([O-])c1ccccc1CCO,17.4% [at 95.3 µM],
Clc1nc2ccccc2nc1Cl,-7.36% [at 95.3 µM],
CC(=O)Nc1cccc(N)c1,1.76% [at 95.3 µM],
CCCCCCCCCCCCCCCCC(=O)O,-14.8%,
O=C(c1ccc(Cl)cc1)c1ccc(Cl)cc1,22.1%,
CC(=O)CC/C=C(\C)CC/C=C(\C)CC/C=C(\C)CCC=C(C)C,17.1%,
CO[C@@H]1[C@@H](O[C@@H]2O[C@H](C)[C@@H](O[C@H]3C[C@@](C)(O)[C@@H](O)[C@H](C)O3)[C@H](N(C)C)[C@H]2O)[C@@H](CC=O)C[C@@H](C)[C@@H](O[C@@H]2CC[C@H](N(C)C)[C@@H](C)O2)/C=C/C=C/C[C@@H](C)OC(=O)C[C@H]1OC(C)=O,-1.89%,
C=CC(=O)OCCCCCCCCCC,7.86%,
CC(C)=CCCC(C)C=O (stereo not given),27.3%,
O=C(O)c1ccccc1[N+](=O)[O-],4.87%,
O=P(c1ccccc1)(c1ccccc1)c1ccccc1,-3.11%,
COc1cc(CNC(=O)CCCC/C=C/C(C)C)ccc1O,,inactive
O=[N+]([O-])c1cccc(I)c1,12.9%,
C=C(C)C(=O)OCCCCCCCCCCOC(=O)C(=C)C,18.9%,
Cc1cc(SC2=C(O)C[C@@](CCc3ccc(N)cc3)(C(C)C)OC2=O)c(C(C)(C)C)cc1CO,6.82%,
C[Si](C)(C)O[Si](C)(C)O[Si](C)(C)C,15.2%,
OCCOc1cccc(OCCO)c1,5.86%,

Structure (SMILES),"activity, negative = cytotoxicity",Potency
O=C1CCCN1CCO,19.4%,
CCc1ccc(C(=O)C(C)CN2CCCCC2)cc1 (stereo not given),16.2%,
CC(C)NC(=O)c1ccccc1N,3.34%,
FC1(F)C(F)(F)C(F)(F)C2(F)C(F)(C1(F)F)C(F)(F)C(F)(F)C1(F)C(F)(F)C(F)(F)C(F)(F)C(F)(F)C12F (stereo not given),14.9%,
CC(C)=CCC[C@H](C)CCO,11%,
c1ccc(CN(Cc2ccccc2)Cc2ccccc2)cc1,17.9%,
CC(C)(C)N,14.6%,
C(/C=C/C=C/Nc1ccccc1)=Nc1ccccc1,9.44%,
CCCc1nc(C)c2c(=O)[nH]c(-c3cc(S(=O)(=O)N4CCN(CC)CC4)ccc3OCC)nn12,-10.6%,
C=CC(C)(O)CC/C=C(/C)CCC=C(C)C (stereo not given),10.4%,
Oc1ccc(CCNCCCCCCNCCc2ccccc2)cc1O,-7.25%,
C/C=C1\[C@H]2C=C(C)C[C@]1(N)c1ccc(=O)[nH]c1C2,5.8%,
CCCC1CCOC(C)S1 (stereo not given),11.8%,
N#C[C@@H]1CC(F)(F)CN1C(=O)CNC1CC2CCC(C1)N2c1ncccn1 (stereo not given in full),13.3%,
O=C(OC1C[C@H]2CC[C@@H](C1)[N+]21CCCC1)C(O)(c1ccccc1)c1ccccc1 (stereo not given in full),13.5%,
CC(O)C(C)O (stereo not given),-3.57% [at 95.3 µM],
Nc1ccc(C(=O)Oc2ccccc2)c(O)c1,10.5%,
CCCCOC(=O)C(C)Oc1ccc(Oc2ccc(C(F)(F)F)cn2)cc1 (stereo not given),7.67%,
C=Cc1ccc(C=C)cc1,15% [at 95.3 µM],
CCCCCCCCCC(C)C=O (stereo not given),-20.6%,
